About 79,000 compounds went through this panel and 15% of them were active in at least one assay; those are over-represented in the sample as a whole. Rule as the data show it: active = growth inhibition above about 70%; inactive = the rest.
Key:
[1] = NCI Yeast Anticancer Drug Screen. Data for the rad50 strain (AID 155);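 also: 0% = growth of vehicle-only cultures of the same strain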; conditions: S. cerevisiae rad50 strain growth inhibition; at 50.0 µM; hits give high values
How it was run: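 A DNA repair-deficient yeast mutant serves as the test organism; compound-induced growth inhibition is calculated against vehicle-treated cells.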

[2] = NCI Yeast Anticancer Drug Screen. Data for the mec2-1 strain (AID 157); conditions: S. cerevisiae mec2-1 strain, at 50.0 µM, hits give high values
How it was run: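 mec2-1 yeast strain, carrying an alteration in DNA damage repair or cell cycle control, was exposed to compounds; growth inhibition was measured relative to vehicle-treated controls.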

[3] = NCI Yeast Anticancer Drug Screen. Data for the cln2 rad14 strain (AID 165);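 also: 0% = growth equal to vehicle treated cultures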; conditions: S. cerevisiae cln2 rad14 strain, at 50.0 µM, hits give high values
How it was run: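 Yeast carrying cln2 and rad14 alterations (cell cycle control and DNA damage repair) were exposed to compounds. Growth inhibition was measured against vehicle-treated controls.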

[4] = NCI Yeast Anticancer Drug Screen. Data for the mlh1 rad18 strain (AID 175); conditions: S. cerevisiae mlh1 rad18 strain growth inhibition; at 50.0 µM; hits give high values
How it was run: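 Growth inhibition of the yeast strain was measured after compound exposure and expressed relative to vehicle-treated controls. The strain carries defined defects in DNA damage repair.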

[5] = NCI Yeast Anticancer Drug Screen. Data for the bub3 strain (AID 167); conditions: S. cerevisiae bub3 mutant strain, at 50.0 µM, hits give high values
How it was run: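 Inhibition values come from growth of compound-treated mutant yeast normalised to vehicle-treated controls.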

Measured: growth inhibition

Fc1ccc(Nc2nc(Cl)c3[nH]cnc3n2)cc1Cl
inactive: [1] 11.5% | [2] 1.45% | [3] 7.6% | [4] -28.7%

C=C(C)C(=O)OC1CC2(C)OC(=CC2=O)C(C)CC2OC(=O)C(=C)C12 (stereo unspecified)
inactive: [1] 13.1% | [2] 18.1% | [3] 25.2% | [4] -34.6%

Cn1cnc2c(=O)[nH]c(=O)[nH]c21
inactive: [1] 25.9% | [2] -10.9% | [5] -34.8% | [4] 10.2%

C=C1C2CCC3C4(C)CCCC(C)(C(=O)O)C4CCC3(C2)C1OC(=O)/C(C)=C/C (stereo unspecified)
inactive: [1] 22.4% | [2] 4.85% | [3] 25.1% | [5] 0.75% | [4] -59.4%

C/C(=C\COc1cc(O)c2c(c1)C(=O)c1cc(C)cc(O)c1C2=O)CCC1OC1(C)C (stereo unspecified)
inactive: [1] 16.7% | [2] -22.9% | [3] -0.65% | [5] -12.4% | [4] -53.7%

Cc1ccc(F)cc1NC(=O)O/N=C(\Cl)C(C)C
inactive: [1] -17.9% | [2] -31.9% | [3] 3.85% | [5] 4.85% | [4] 55.6%

O=C1NC(N/N=C\C(O)C(O)C(O)C(O)CO)=N/C1=C\c1ccc(Cl)cc1 (stereo unspecified)
inactive: [1] 23.6% | [2] 30.6% | [3] 26.9% | [4] 17.6%

COC(=O)c1cc(C#N)[nH]c1-c1ccsc1
inactive: [1] -27.4% | [2] -8% | [3] 6.4% | [5] -3.4% | [4] 6.9%
